# From PubChem BioAssay
# Cruzain inh noDet: qHTS Assay for Promiscuous and Specific Inhibitors of Cruzain (without detergent); Cruzipain (Trypanosoma cruzi), P25779; purified cruzain, Z-FR-AMC fluorescence, no detergent; Potency, µM, for inactives: max response, negative = inhibition, actives largely listed as inhibitors; actives 2.3% (n = 200,000); AID 1476, 2009;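 further: plate controls were enzyme without inhibitor for no effect and buffer without enzyme for full effect; nearly all actives have a fitted effect of over 40% in size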
# Target sequence (P25779 123-467 limits assumed): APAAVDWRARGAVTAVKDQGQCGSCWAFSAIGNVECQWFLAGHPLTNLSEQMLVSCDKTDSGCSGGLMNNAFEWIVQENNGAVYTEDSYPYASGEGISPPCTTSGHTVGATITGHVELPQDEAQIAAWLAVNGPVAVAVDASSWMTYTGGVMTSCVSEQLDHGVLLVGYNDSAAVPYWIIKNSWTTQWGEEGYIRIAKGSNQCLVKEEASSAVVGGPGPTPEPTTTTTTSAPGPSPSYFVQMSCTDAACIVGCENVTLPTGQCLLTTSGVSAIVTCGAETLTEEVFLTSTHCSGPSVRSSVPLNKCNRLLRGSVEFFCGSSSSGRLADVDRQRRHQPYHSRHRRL
#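 Detergent-free condition (0.00005% Triton X-100) in acetate buffer pH 5.5 with DTT. 1.5 nM enzyme and compound were pre-mixed 15 min, then 2 uM Z-FR-AMC substrate added; reaction progress from fluorescence change between first and third reads (60 s).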
# Cruzain inh Det: qHTS Assay for Promiscuous and Specific Inhibitors of Cruzain (with detergent); Cruzipain (Trypanosoma cruzi), P25779; purified cruzain, Z-FR-AMC fluorescence, 0.01% Triton; Potency, µM, inactives show max response, negative = inhibition, hits mostly inhibitors; actives 0.43% (n = 200,000); AID 1478, 2009;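 further: plate controls were neutral wells for no effect and buffer without enzyme for full effect; nearly all actives have a fitted effect of over 40% in size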
#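 Sodium acetate buffer (100 mM, pH 5.5) containing 5 mM DTT and 0.01% Triton X-100 hosted 1.5 nM cruzain and test compound for 15 min at room temperature. Cleavage of 2 uM Z-FR-AMC was then tracked by fluorescence.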
# Starred values were filed as active, the others as inactive; ? = inconclusive. Sampled rows, rich in hits. Any-hit rate of the full collection: about 2.4%. The call rests on the fitted dose curve; in most records, active means well fitted curve in the direction sought with a large enough effect; inconclusive means small, poorly fitted or top-dose-only effect, or another doubt; inactive means no such curve, though single readings can be large; an effect the other way counts as inactive or inconclusive. Potency means the concentration at half of the fitted maximal effect.
SMILES,Cruzain inh noDet,Cruzain inh Det
COC(=O)CN(C#N)c1nc(C)cc(C)n1,-2%,-2%
O=C1CCSc2cccc3cccc(c23)N1,-7%,-4%
Cc1ccc(-c2nnc3n2N=C(c2ccccc2)CS3)cc1,-17%,-1%
COC(=O)c1ccc(C(NC(=O)OCc2ccccc2)/C(C)=C/[C@@H](C)C(=O)NCc2cccnc2)cc1 (stereo not given in full),?,-3%
CCOc1ccc(C(=O)NCC(=O)OCC(=O)c2ccc3c(c2)-c2ccccc2C3)cc1,?,-13%
C=CCN(CC=C)S(=O)(=O)c1ccc(NC(=S)NC(=O)c2ccco2)cc1,4%,-3%
Cc1ccc(-n2nnc(-c3nsc(NC(=O)c4ccccc4C)n3)c2C)cc1Cl,-5%,-2%
Cc1ccc(-n2c(=O)c3c4c(sc3n(Cc3cc(=O)n5cc(Cl)ccc5n3)c2=O)CCC4)cc1C,0%,-2%
Cc1ccccc1-c1ccc2ncnc(NCc3cccs3)c2c1,-5%,?
CCc1nn2c(=O)cc(COC(=O)c3ccco3)nc2s1,-2%,1%
O=C(COC(=O)c1n[nH]c2ccccc12)Nc1ccc([N+](=O)[O-])cc1,10µM*,-6%
Cc1cccc2sc(NNC(=O)c3ccc(S(=O)(=O)N4CCc5ccccc5C4)cc3)nc12,7.9µM*,12%
COc1ccc(CCNc2nc(SCc3ccc(F)cc3)nc3ccccc23)cc1OC,11%,5%
Fc1ccc2c(Cl)c(-c3nnc(-c4cccs4)o3)sc2c1,10µM*,4%
CCOC(=O)c1c(C)[nH]c(C)c1S(=O)(=O)NCC(=O)N1CCN(c2ccccc2OC)CC1,5%,2%
Cc1ccc(NC(=S)N2CCCC(c3nc4ccc(C)cc4[nH]3)C2)c(C)c1 (stereo not given),-26%,?
CCc1ccc(NC(=O)CS(=O)CC(=O)NC(C)CCc2ccco2)cc1 (stereo not given),25µM*,0%
COc1cccc(-c2nc(N3CCN(c4ccccc4)CC3)c3ccccc3n2)c1O,10µM*,1%
CCOC(=O)c1ccc(NC(=O)c2c(NCc3cc(OC)ccc3OC)sc3c2CCC3)cc1,-16%,-9%
CN(C)c1ccc(C(=S)N2CCN(c3ccccc3)CC2)cc1,-3%,-4%
Cc1noc(C)c1C(=O)N1CCC2(CCN(Cc3nccs3)CC2)CC1,3%,4%
C=C1C2CC[C@]3(CCC4[C@@]5(C)CCC[C@@]4(CN(CCO)C5)[C@@H]3C2)[C@@H]1O (stereo not given in full),-5%,-1%
O=C1CC(N2CCN(c3ccccc3Cl)CC2)C(=O)N1c1ccccc1 (stereo not given),10%,0%
CCOC(=O)N1CCc2c(sc3c2c(=O)n(-c2ccc(F)cc2)c(=O)n3CC(=O)c2ccc(Cl)cc2)C1,-6%,-3%
Cc1ccc(-c2csc(N(Cc3ccccc3)C(=O)COc3ccccc3)n2)cc1,7.9µM*,6%
SMILES,Cruzain inh noDet,Cruzain inh Det
CCc1ccc2[nH]c(=O)c(CN(Cc3ccccc3)Cc3nnnn3Cc3ccco3)cc2c1,6%,-12%
COc1ccc(CNc2cc(-c3ccccc3C)ncn2)c(OC)c1,0%,4%
c1cc2c3c(cccc3c1)NC1(CCCCC1)N2,7.9µM*,0%
COc1cc(NC(=S)NC(=O)c2cc(C)cc(C)c2)ccc1NC(=O)c1cccs1,16µM*,-4%
COc1ccc(Nc2nc(-c3sc(N)nc3C)cs2)cc1,16µM*,16µM*
CCOC(=O)c1c(NC(=O)C2CCCN(S(=O)(=O)c3ccc(C)cc3)C2)sc2c1CCCC2 (stereo not given),16µM*,0%
O=C(CSc1nnc(COc2ccc(Cl)cc2)o1)N1CCN(c2ccccc2)CC1,-2%,-8%
COc1ccccc1NC(=O)c1ccc(CN(c2cc(Cl)ccc2C)S(=O)(=O)c2ccccc2)cc1,13µM*,0%
O=C(c1cccc(C(=O)N2CCN(c3ncccn3)CC2)c1)N1CCN(c2ncccn2)CC1,-7%,6%
COC(=O)C1=CO[C@@H](O[C@H]2OC(CO)C(O)C(O)C2O)C2C1CC(O)C2C (stereo not given in full),-3%,5%
COCCNc1oc(-c2ccc(F)cc2)nc1C#N,1%,-2%
Nc1ccc2cc3ccccc3cc2c1,13µM*,0%
CC1CCC2=C1C[C@H](C(C)(C)O)CC[C@@H]2C (stereo not given in full),0%,-1%
COc1cc([N+](=O)[O-])ccc1NC(=O)CC1SC(=Nc2ccc(F)cc2)N(CCC2=CCCCC2)C1=O (stereo not given),10µM*,-4%
CC(=O)N1CCN(c2ccccc2NC(=O)c2cc(Br)ccc2Cl)CC1,3%,-2%
CSc1cccc(NC(=O)Nc2ccccc2OCc2cc(=O)n3cc(C)ccc3n2)c1,5%,0%
Cc1ccc(OC(C)C(=O)N2CCN(CCc3ccncc3)CC2)cc1C (stereo not given),6%,1%
COc1ccc(C2CC(c3ccccc3)=NN2C(=O)COC(=O)C2CC2)cc1 (stereo not given),0%,-8%
COc1ccc(Nc2nnc(-c3ccc(C)c(S(N)(=O)=O)c3)c3ccccc23)cc1,-8%,-7%
C=CCN(CC=C)S(=O)(=O)c1ccc(NC(=S)NC(=O)/C=C/c2ccc(C)cc2)cc1,25µM*,-1%
Cc1cccc2cc(C#N)c(SCC(=O)N3CCC(C)CC3)nc12,-13%,-11%
CCOC(=O)c1cccc(NC(=O)[C@@H](c2ccccc2)N2Cc3ccccc3C2=O)c1,3%,-5%
CSc1nnc2c(n1)OC(c1cccc(O)c1Cl)Nc1ccccc1-2 (stereo not given),1%,-5%
O=C(Nc1ccccc1N1CCN(C(=O)c2ccc(Cl)cc2)CC1)c1cc(Br)ccc1Cl,7.9µM*,4%
Cc1cccc(C)c1OCC(=O)N/N=C/c1cccn1C,-9%,-6%
SMILES,Cruzain inh noDet,Cruzain inh Det
CN(C(=O)c1cc2nc(-c3ccco3)cc(C(F)(F)F)n2n1)c1ccc(OC(F)(F)Cl)cc1,0%,-2%
O=C(N/N=C/c1ccccc1Cl)c1[nH]c2ccc(Br)cc2c1-c1ccccc1,13µM*,-3%
Cc1ccc(C)c(N2CCN(C(=O)CN3C(=O)CSc4c3c(C)nn4-c3ccccc3)CC2)c1,-8%,-2%
Cc1ccc(S(=O)(=O)CC(=O)Nc2nc3c(C)cc(C)cc3s2)cc1,13µM*,-7%
COc1ccc(-c2oc3ncn4nc(COc5cccc(C)c5C)nc4c3c2-c2ccc(OC)cc2)cc1,-7%,-2%
O=c1c(CCc2ccccc2)nc2cnc(Nc3ccccc3)nc2n1Cc1cccs1,25µM*,4%
CCOc1ccc(CCNC(=O)c2ccc3c(c2)N(Cc2ccc(C)cc2)CCS3)cc1,?,-3%
CCOc1ccccc1NC(=O)CN(CCc1ccccc1)S(=O)(=O)c1ccc(C)cc1,-22%,-4%
CC(CCC(=O)O)C1CCC2C3CC(O)[C@@H]4CC(O)CC[C@]4(C)C3CC[C@@]12C (stereo not given in full),?,6%
COc1ccc(CCNC(=O)c2ccc3c(c2)ncn3-c2ccc(C)cc2C)cc1OC,?,0%
Cc1cc(/C=C2\Cc3ccccc3C2=O)c(C)n1-c1ccccc1,16µM*,-8%
Cc1cc(C)c2nc(NC(=O)c3cccc(S(=O)(=O)N4CCc5ccccc54)c3)sc2c1,4µM*,0%
CCc1sc(Nc2cccc(C)c2)nc1-c1cc2cccc(OC)c2oc1=O,?,-2%
O=C1OC(/C=C/c2ccccc2)=NC/1=C/C=C/c1ccccc1,?,5µM*
O=C(NCc1ccco1)c1ccc2c(c1)N(Cc1ccc(Cl)cc1)C(=O)c1ccccc1S2(=O)=O,25µM*,-4%
COC(=O)c1ccc(NC(=O)CC2C(=O)N(c3ccccc3)C(=O)N2Cc2cccs2)cc1 (stereo not given),-7%,0%
COc1ccc2c(c1)O[C@H](c1ccc3c(c1)OCO3)[C@@H](OC(=O)NS(=O)(=O)c1ccc(C)cc1)C2=O,-3%,3%
CCOc1ccccc1N1Cc2ccccc2C1,?,5%
Cc1ccc(S(=O)(=O)NCc2nc(-c3cccc(C)c3)no2)cc1,2%,-9%
